# In PubChem BioAssay (NCI):
# About 83,000 compounds went through this panel and 20% of them were active in at least one assay; those are over-represented in the sample as a whole.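 The test compound was applied at a single concentration to cells in 96-well plates for 48 hours, and percent growth was recorded.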 The source made the active and inactive calls. How the source made its calls: active means growth percent below 10; inactive means the rest.
# System: OVCAR-4 ovarian
# Test: NCI-60 one-dose screen, 48 h (100 = growth as untreated, 0 = no growth, -100 = all killed)
# Conditions: 10 µM unless noted
row,Structure (SMILES),growth
1,O=c1oc2ccc([N+](=O)[O-])cc2cc1Br,109% (inactive)
2,O=C1/C(=C/c2ccccc2Br)COc2ccc(O)c(O)c21,48.2% (inactive)
3,COc1cc2c(c(OC)c1OC)-c1ccc(OC)c(=O)cc1[C@@H](NC(=O)CCl)CC2,42.7% (inactive)
4,CCCCNc1ccc(C#N)c(OCCN(CC)CC)c1,105% (inactive)
5,O=C(c1ccccc1)C1C(=O)N2C(=S)N(c3ccccc3)C(=O)C2C1c1ccc(Cl)cc1 (configuration not stated),90.8% (inactive)
6,CCOc1ccc(NC(=O)CSc2oc(-c3ccccc3)nc2S(=O)(=O)c2ccc(F)cc2)cc1,66.1% (inactive)
7,COc1cc(-n2cc(-c3cc(O)c(C/C=C(\C)CCC=C(C)C)c(O)c3)nn2)cc2c1O[C@]1(C)CC[C@@H](O)C(C)(C)[C@H]1C2,37.9% (inactive)
8,CCOC(=O)/C=C1\S/C(=N\Nc2cc(=O)[nH]c3ccc(Cl)cc23)N(c2ccccc2)C1=O,76.2% (inactive)
9,O=c1oc2c(cnc3ccccc32)cc1-c1ccsc1,88.4% (inactive)
10,C=CCc1c2c(c(OC)c3ccoc13)C(=O)/C(=C/c1ccccc1OC)O2,69.7% (inactive)
11,CC(=O)Nc1nc2ccc(NS(=O)(=O)c3cccc4c(N(C)C)cccc34)cc2[nH]1,76.9% (inactive)
12,O=C1C(Cl)=C(Oc2ccccc2)C(=O)c2ccccc21,106% (inactive)
13,O=C(O)/C(=C\c1ccc(Cl)cc1)c1ccc(Cl)cc1,90.5% (inactive)
14,OCc1cccc(-c2ccc3ncc(-c4nc(NC5CC5)ncc4F)n3c2)c1,-1.5% (active)
15,C=CCn1cc(-c2nc3ccccc3s2)c2cc(-c3ccc4c5c(cccc35)C(=O)N(N)C4=O)ccc21,97.8% (inactive)
16,Cc1ccc(C(C(N)=O)C(C(N)=O)c2ccccc2)cc1 (configuration not stated),115% (inactive)
17,CC(C)n1cnc2c(=S)nc[nH]c21,124% (inactive)
18,CC(C)N1CN2C(=S)NC3C2N(C1)C(=S)N3C (configuration not stated),117% (inactive)
19,S=C1CCSC(=S)N1CCCN1C(=S)CCSC1=S,83.7% (inactive)

row,Structure (SMILES),growth
1,CCN1CCN(Cc2cn(CC(=O)Nc3ccc4c(ccn4Cc4ccccc4)c3)nn2)CC1,97.4% (inactive)
2,CCOC(=O)CSc1ncnc2c1c(-c1ccccc1)c(-c1ccccc1)n2-c1ccc(C)cc1,80.4% (inactive)
3,O=C1/C(=C/c2ccc(Cl)c(Cl)c2)CN(C(=O)C(Cl)Cl)C/C1=C\c1ccc(Cl)c(Cl)c1,-16.8% (active)
4,CCO/C=N/C1=C(C#N)C(c2ccc(OC)cc2)c2sc3c(F)cccc3c2O1 (configuration not stated),64.8% (inactive)
5,COc1ccc(C(c2cc(OC)c(OC)c(OC)c2)N2CCN(c3ccccc3)CC2)cc1 (configuration not stated),89.9% (inactive)
6,CCN(CC)CCOc1ccc(C(=C(C)c2ccc(Cl)cc2)c2ccc(OCCN(CC)CC)cc2)cc1,-62.1% (active)
7,CN1CCN(C(=O)c2ccc(NC(=O)Nc3ccc(-c4nc(N5CCOCC5)c5cccn5n4)cc3)cc2)CC1,-20.2% (active)
8,Cc1ccc(S(=O)(=O)N2CCCC2CO)cc1 (configuration not stated),93.5% (inactive)
9,Nc1c(C(=O)Nc2ccccc2Cl)sc2nc3c(cc12)C(O)CCC3 (configuration not stated),53.9% (inactive)
10,Cc1nc2sc(C(=O)Nc3ccccc3)c(N)c2cc1C(=O)c1ccccc1,63% (inactive)
11,O=C1CC(N2C(=O)/C(=C/C(Cl)=C\c3ccc([N+](=O)[O-])cc3)SC2=S)C(=O)N1c1ccc(Cl)cc1 (configuration not stated),9.19% (active)
12,Cc1ccc(Cl)cc1Nc1nc(C(F)(F)F)ccc1C(=O)N/N=C/c1cccnc1,8.59% (active)
13,CC(C)(C)n1cc(-c2ccnc(NCCCNS(=O)(=O)c3ccc(F)cc3)c2)c(-c2cccc(F)c2)n1,79.2% (inactive)
14,COC(=O)/C(CCC=C(C)C)=C1\[C@@H](OC(C)=O)C[C@@]2(C)[C@H]1C[C@@H](O)[C@H]1[C@@]3(C)CC[C@H](NCCN)[C@@H](C)[C@@H]3CC[C@@]12C,90.2% (inactive)
15,C=C1C(=O)O[C@H]2[C@H]1CC/C(COC(=O)NCc1ccc(Cn3c(=O)sn(CCI)c3=O)cc1)=C\CC[C@@]1(C)O[C@@H]21,32.1% (inactive)
16,COc1cc(-c2nc(SCC(C)C)nc(Nc3cccc4ccccc34)c2C#N)cc(OC)c1OC,87.6% (inactive)
17,Oc1c(Cl)cc(Cl)c2ccc(Cn3cc(-c4ccc(C(F)(F)F)cc4)nn3)nc12,62.2% (inactive)
18,CC1(C)CC2=C3C=C[C@@H]4[C@@]5(C)CCC(=O)C(C)(C)[C@@H]5CC[C@@]4(C)[C@]3(C)CC[C@@]2(C(=O)O)CC1=O,64.5% (inactive)
